# Measured values: the supplement of paper PMC4022240
# ± gives the standard deviation.
# T1: HaloTag-ATRX ADD domain (163-292)
# T1 chain: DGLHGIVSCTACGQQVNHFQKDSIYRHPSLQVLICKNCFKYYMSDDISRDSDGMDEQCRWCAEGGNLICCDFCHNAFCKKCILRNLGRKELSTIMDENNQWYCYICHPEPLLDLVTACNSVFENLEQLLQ
# Tests used:
# Test in all cases: peptide microarray binding signal (635 nm), min-max normalized on array (fraction of array maximum); higher = stronger binding
# Details in all cases: peptide region: H3 5-17
# [1] = biological target: T1, HaloTag-ATRX ADD domain (163-292)
# Summary of the method: (§1)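 Arrays carried histone 13-mer peptide–cellulose conjugates printed in triplicate on nitrocellulose alongside a Cy3 tracer. After overnight blocking at 4°C, they were incubated for 1 h at 4°C with biotin-labelled HaloTag reader fusions (10 nM to 1 μM) plus streptavidin-Alexa Fluor 647, or with rabbit histone antibodies (1:10,000 to 1:2,000) plus anti-rabbit Alexa 647. Scanning on an Axon GenePix 4000B used 635 nm for signal and 532 nm for misprints. The binding signal reported is each triplicate's mean spot intensity after per-library min-max scaling.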
# [2] = biological target: HaloTag-ING2 PHD (mouse Ing2 200-280)
# Summary of the method: as §1
# [3] = biological target: anti-H3K4me3 antibody ab8580
# Summary of the method: as §1
# [4] = biological target: anti-H3K9me3 antibody ab8898
# Summary of the method: as §1
# [5] = peptide modifications: H3R8me2a H3S10ph, binder concentration: 1:2,000 dilution
# [6] = peptide modifications: H3R8me2a H3S10ph, binder concentration: 1:10,000 dilution
# [7] = peptide modifications: H3R8me1 H3K9me3, binder concentration: 1:2,000 dilution
# [8] = peptide modifications: H3R8me1 H3K9me3, binder concentration: 1:10,000 dilution
# [9] = peptide modifications: H3R8cit H3T11ph, binder concentration: 1:2,000 dilution
# [10] = peptide modifications: H3R8cit H3T11ph, binder concentration: 1:10,000 dilution
# [11] = peptide modifications: H3R8me1 H3K9ac, binder concentration: 1:2,000 dilution
# [12] = peptide modifications: H3R8me1 H3K9ac, binder concentration: 1:10,000 dilution
# [13] = peptide modifications: H3R8me1 H3T11ph, binder concentration: 1:2,000 dilution
# [14] = peptide modifications: H3R8me1 H3T11ph, binder concentration: 1:10,000 dilution
# [15] = peptide modifications: H3R8cit H3K9me3, binder concentration: 1:2,000 dilution
# [16] = peptide modifications: H3R8cit H3K9me3, binder concentration: 1:10,000 dilution
# [17] = peptide modifications: H3R8me2a H3K9ac, binder concentration: 1:2,000 dilution
# [18] = peptide modifications: H3R8me2a H3K9ac, binder concentration: 1:10,000 dilution
# [19] = peptide modifications: H3R8cit H3K9me2, binder concentration: 1:2,000 dilution
# [20] = peptide modifications: H3R8cit H3K9me2, binder concentration: 1:10,000 dilution
# [21] = peptide modifications: H3R8me2a H3K9me3, binder concentration: 1:2,000 dilution
# [22] = peptide modifications: H3R8me2a H3K9me3, binder concentration: 1:10,000 dilution
# [23] = peptide modifications: H3R8me2a H3K9me2, binder concentration: 1:2,000 dilution
# [24] = peptide modifications: H3R8me2a H3K9me2, binder concentration: 1:10,000 dilution
binder,measurement,setting,value
QTARKSTGGKAPR [H3 5-17 Q T A Rme2a K Sph T G G K A P R],peptide microarray binding signal,"[1]; peptide modifications: H3R8me2a H3S10ph, binder concentration: 50 nM",0.00837 ± 0.0001
same,peptide microarray binding signal,"[1]; peptide modifications: H3R8me2a H3S10ph, binder concentration: 500 nM",0.0191 ± 0.0021
same,peptide microarray binding signal,"[2]; peptide modifications: H3R8me2a H3S10ph, binder concentration: 10 nM",0.0259 ± 0.0014
same,peptide microarray binding signal,"[2]; peptide modifications: H3R8me2a H3S10ph, binder concentration: 100 nM",0.0521 ± 0.0085
same,peptide microarray binding signal,[3]; [5],0.00508 ± 0.00076
same,peptide microarray binding signal,[3]; [6],0.00525 ± 0.00042
same,peptide microarray binding signal,[4]; [5],0.00298 ± 0.00042
same,peptide microarray binding signal,[4]; [6],0.00288 ± 4.3e-05
QTARKSTGGKAPR [H3 5-17 Q T A Rme Kme3 S T G G K A P R],peptide microarray binding signal,"[1]; peptide modifications: H3R8me1 H3K9me3, binder concentration: 50 nM",0.00652 ± 0.00076
same,peptide microarray binding signal,"[1]; peptide modifications: H3R8me1 H3K9me3, binder concentration: 500 nM",0.0104 ± 0.0013
same,peptide microarray binding signal,"[2]; peptide modifications: H3R8me1 H3K9me3, binder concentration: 10 nM",0.0116 ± 0.00032
same,peptide microarray binding signal,"[2]; peptide modifications: H3R8me1 H3K9me3, binder concentration: 100 nM",0.0168 ± 0.002
same,peptide microarray binding signal,[3]; [7],0.0438 ± 0.013
same,peptide microarray binding signal,[3]; [8],0.0394 ± 0.0046
same,peptide microarray binding signal,[4]; [7],0.185 ± 0.023
same,peptide microarray binding signal,[4]; [8],0.243 ± 0.0063
QTARKSTGGKAPR [H3 5-17 Q T A Rcit K S Tph G G K A P R],peptide microarray binding signal,"[1]; peptide modifications: H3R8cit H3T11ph, binder concentration: 50 nM",0.00404 ± 0.00028
same,peptide microarray binding signal,"[1]; peptide modifications: H3R8cit H3T11ph, binder concentration: 500 nM",0.0123 ± 0.0011
same,peptide microarray binding signal,"[2]; peptide modifications: H3R8cit H3T11ph, binder concentration: 10 nM",0.0179 ± 0.0072
same,peptide microarray binding signal,"[2]; peptide modifications: H3R8cit H3T11ph, binder concentration: 100 nM",0.0242 ± 0.0054
same,peptide microarray binding signal,[3]; [9],0.00285 ± 4.3e-05
same,peptide microarray binding signal,[3]; [10],0.002511 ± 2.2e-05
same,peptide microarray binding signal,[4]; [9],0.00142 ± 0.00018
same,peptide microarray binding signal,[4]; [10],0.00115 ± 2e-05
QTARKSTGGKAPR [H3 5-17 Q T A Rme Kac S T G G K A P R],peptide microarray binding signal,"[1]; peptide modifications: H3R8me1 H3K9ac, binder concentration: 50 nM",0.0137 ± 0.00035
same,peptide microarray binding signal,"[1]; peptide modifications: H3R8me1 H3K9ac, binder concentration: 500 nM",0.0307 ± 0.0019
same,peptide microarray binding signal,"[2]; peptide modifications: H3R8me1 H3K9ac, binder concentration: 10 nM",0.0479 ± 0.004
same,peptide microarray binding signal,"[2]; peptide modifications: H3R8me1 H3K9ac, binder concentration: 100 nM",0.0783 ± 0.0015
same,peptide microarray binding signal,[3]; [11],0.0231 ± 0.0043
same,peptide microarray binding signal,[3]; [12],0.0272 ± 0.0053
same,peptide microarray binding signal,[4]; [11],0.0277 ± 0.0029
same,peptide microarray binding signal,[4]; [12],0.0205 ± 0.00081
QTARKSTGGKAPR [H3 5-17 Q T A Rme K S Tph G G K A P R],peptide microarray binding signal,"[1]; peptide modifications: H3R8me1 H3T11ph, binder concentration: 50 nM",0.00818 ± 0.0006
same,peptide microarray binding signal,"[1]; peptide modifications: H3R8me1 H3T11ph, binder concentration: 500 nM",0.017 ± 0.0013
same,peptide microarray binding signal,"[2]; peptide modifications: H3R8me1 H3T11ph, binder concentration: 10 nM",0.0191 ± 0.0015
same,peptide microarray binding signal,"[2]; peptide modifications: H3R8me1 H3T11ph, binder concentration: 100 nM",0.042 ± 0.0045
same,peptide microarray binding signal,[3]; [13],0.00244 ± 0.00022
same,peptide microarray binding signal,[3]; [14],0.00428 ± 0.00027
same,peptide microarray binding signal,[4]; [13],0.0103 ± 0.012
same,peptide microarray binding signal,[4]; [14],0.012 ± 0.01
QTARKSTGGKAPR [H3 5-17 Q T A Rcit Kme3 S T G G K A P R],peptide microarray binding signal,"[1]; peptide modifications: H3R8cit H3K9me3, binder concentration: 50 nM",0.0148 ± 0.00057
same,peptide microarray binding signal,"[1]; peptide modifications: H3R8cit H3K9me3, binder concentration: 500 nM",0.036 ± 0.002
same,peptide microarray binding signal,"[2]; peptide modifications: H3R8cit H3K9me3, binder concentration: 10 nM",0.0937 ± 0.0048
same,peptide microarray binding signal,"[2]; peptide modifications: H3R8cit H3K9me3, binder concentration: 100 nM",0.102 ± 0.013
same,peptide microarray binding signal,[3]; [15],0.453 ± 0.025
same,peptide microarray binding signal,[3]; [16],0.334 ± 0.09
same,peptide microarray binding signal,[4]; [15],1 ± 0.068
same,peptide microarray binding signal,[4]; [16],0.952 ± 0.059
QTARKSTGGKAPR [H3 5-17 Q T A Rme2a Kac S T G G K A P R],peptide microarray binding signal,"[1]; peptide modifications: H3R8me2a H3K9ac, binder concentration: 50 nM",0.00423 ± 6.5e-05
same,peptide microarray binding signal,"[1]; peptide modifications: H3R8me2a H3K9ac, binder concentration: 500 nM",0.003 ± 4.1e-05
same,peptide microarray binding signal,"[2]; peptide modifications: H3R8me2a H3K9ac, binder concentration: 10 nM",0.00651
same,peptide microarray binding signal,"[2]; peptide modifications: H3R8me2a H3K9ac, binder concentration: 100 nM",0.00765 ± 0.00019
same,peptide microarray binding signal,[3]; [17],0.00208 ± 6e-05
same,peptide microarray binding signal,[3]; [18],0.00217 ± 5.2e-05
same,peptide microarray binding signal,[4]; [17],0.00403 ± 0.00054
same,peptide microarray binding signal,[4]; [18],0.00427 ± 9.8e-05
QTARKSTGGKAPR [H3 5-17 Q T A Rcit Kme2 S T G G K A P R],peptide microarray binding signal,"[1]; peptide modifications: H3R8cit H3K9me2, binder concentration: 50 nM",0.0094 ± 0.00026
same,peptide microarray binding signal,"[1]; peptide modifications: H3R8cit H3K9me2, binder concentration: 500 nM",0.0211 ± 0.0019
same,peptide microarray binding signal,"[2]; peptide modifications: H3R8cit H3K9me2, binder concentration: 10 nM",0.0388 ± 0.00083
same,peptide microarray binding signal,"[2]; peptide modifications: H3R8cit H3K9me2, binder concentration: 100 nM",0.0648 ± 0.0026
same,peptide microarray binding signal,[3]; [19],0.016 ± 0.0013
same,peptide microarray binding signal,[3]; [20],0.0193 ± 0.00081
same,peptide microarray binding signal,[4]; [19],0.271 ± 0.036
same,peptide microarray binding signal,[4]; [20],0.197 ± 0.037
QTARKSTGGKAPR [H3 5-17 Q T A Rme2a Kme3 S T G G K A P R],peptide microarray binding signal,"[1]; peptide modifications: H3R8me2a H3K9me3, binder concentration: 50 nM",0.00527 ± 0.0012
same,peptide microarray binding signal,"[1]; peptide modifications: H3R8me2a H3K9me3, binder concentration: 500 nM",0.0107 ± 0.0015
same,peptide microarray binding signal,"[2]; peptide modifications: H3R8me2a H3K9me3, binder concentration: 10 nM",0.0164 ± 0.0009
same,peptide microarray binding signal,"[2]; peptide modifications: H3R8me2a H3K9me3, binder concentration: 100 nM",0.019 ± 0.0012
same,peptide microarray binding signal,[3]; [21],0.0361 ± 0.011
same,peptide microarray binding signal,[3]; [22],0.0283 ± 0.011
same,peptide microarray binding signal,[4]; [21],0.208 ± 0.075
same,peptide microarray binding signal,[4]; [22],0.208 ± 0.025
QTARKSTGGKAPR [H3 5-17 Q T A Rme2a Kme2 S T G G K A P R],peptide microarray binding signal,"[1]; peptide modifications: H3R8me2a H3K9me2, binder concentration: 50 nM",0.007555 ± 2.4e-05
same,peptide microarray binding signal,"[1]; peptide modifications: H3R8me2a H3K9me2, binder concentration: 500 nM",0.0185 ± 0.0016
same,peptide microarray binding signal,"[2]; peptide modifications: H3R8me2a H3K9me2, binder concentration: 10 nM",0.0456 ± 0.0053
same,peptide microarray binding signal,"[2]; peptide modifications: H3R8me2a H3K9me2, binder concentration: 100 nM",0.0526 ± 0.0031
same,peptide microarray binding signal,[3]; [23],0.032 ± 0.0036
same,peptide microarray binding signal,[3]; [24],0.0252 ± 0.0039
same,peptide microarray binding signal,[4]; [23],0.185 ± 0.023
same,peptide microarray binding signal,[4]; [24],0.104 ± 0.0059
